The text below walks through data of paper PMC7862700, “An all-to-all approach to the identification of sequence-specific readers for epigenetic DNA modifications on cytosine”.

Holding throughout (test): DAPPL (digital affinity profiling via proximity ligation, sequencing); 10 mM Tris-HCl pH 7.5, 50 mM NaCl, 1 mM DTT, 4% glycerol, room temperature, 30 min; GST-TFs on glutathione beads, 16-mer random dsDNA library, 0.1% formaldehyde crosslink after washing; high values mean tight binding
Holding throughout (conditions): protein: recombinant; tags: N-terminal GST; dsDNA, one strand shown

Test [1] addresses T1, FLI1 (Homo sapiens, UniProt Q01543 1-452).
T1 sequence: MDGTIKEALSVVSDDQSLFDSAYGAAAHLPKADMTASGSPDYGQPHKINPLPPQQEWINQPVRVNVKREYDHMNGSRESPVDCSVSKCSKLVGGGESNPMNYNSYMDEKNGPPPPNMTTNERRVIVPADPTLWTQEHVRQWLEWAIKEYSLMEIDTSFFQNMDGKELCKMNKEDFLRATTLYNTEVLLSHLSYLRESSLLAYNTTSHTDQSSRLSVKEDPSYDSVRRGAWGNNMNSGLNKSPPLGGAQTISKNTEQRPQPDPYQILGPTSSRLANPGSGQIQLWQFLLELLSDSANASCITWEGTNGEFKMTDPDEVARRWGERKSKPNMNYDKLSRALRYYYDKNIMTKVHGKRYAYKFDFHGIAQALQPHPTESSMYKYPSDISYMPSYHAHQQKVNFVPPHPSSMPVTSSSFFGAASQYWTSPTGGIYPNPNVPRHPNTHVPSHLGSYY
An outline of the steps:
(§1)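 Beads coated with glutathione captured GST-fused human transcription factors that had been expressed in yeast, and the factors were then given DNA barcodes and pooled with a tag-only sample. The pools were incubated with 200 nmole of a random double-stranded 16-mer DNA library in Tris/NaCl/DTT/glycerol buffer for 30 min at room temperature, washed, crosslinked with 0.1% formaldehyde and proximity-ligated with BsaI/T4 ligase at 37 °C for 1 h. PCR amplification and Illumina NextSeq500 sequencing came last. Binding signal is each hexamer's read frequency for a factor divided by its frequency for the tag-only sample.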

The target in test [2] is T2, ELK1 (Homo sapiens, UniProt P19419 1-428).
T2 sequence: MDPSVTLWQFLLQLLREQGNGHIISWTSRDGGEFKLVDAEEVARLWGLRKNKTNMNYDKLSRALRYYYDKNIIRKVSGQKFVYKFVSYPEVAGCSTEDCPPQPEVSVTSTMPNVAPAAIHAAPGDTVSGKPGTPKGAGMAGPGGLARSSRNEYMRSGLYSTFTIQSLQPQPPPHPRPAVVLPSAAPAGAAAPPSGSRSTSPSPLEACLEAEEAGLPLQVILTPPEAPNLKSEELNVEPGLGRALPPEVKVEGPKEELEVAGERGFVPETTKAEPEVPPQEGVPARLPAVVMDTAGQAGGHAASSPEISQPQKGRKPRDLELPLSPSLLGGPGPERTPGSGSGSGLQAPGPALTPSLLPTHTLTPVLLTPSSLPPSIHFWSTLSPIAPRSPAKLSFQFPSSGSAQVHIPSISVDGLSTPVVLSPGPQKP
The essentials: as §1

The target of test [3] is T3, GABPA (Homo sapiens, UniProt Q06546 1-454).
T3 sequence: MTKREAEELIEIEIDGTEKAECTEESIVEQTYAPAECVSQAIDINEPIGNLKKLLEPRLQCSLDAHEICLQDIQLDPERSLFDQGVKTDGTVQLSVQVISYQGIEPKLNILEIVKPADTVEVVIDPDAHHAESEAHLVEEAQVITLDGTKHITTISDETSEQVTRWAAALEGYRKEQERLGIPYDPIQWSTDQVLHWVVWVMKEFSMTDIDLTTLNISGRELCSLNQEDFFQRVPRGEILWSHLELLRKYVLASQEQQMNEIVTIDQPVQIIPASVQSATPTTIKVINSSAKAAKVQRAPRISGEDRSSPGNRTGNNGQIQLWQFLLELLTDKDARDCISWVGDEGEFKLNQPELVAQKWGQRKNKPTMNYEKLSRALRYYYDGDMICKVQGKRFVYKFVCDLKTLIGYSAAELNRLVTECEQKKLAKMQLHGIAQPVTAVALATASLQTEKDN
An outline of the steps: as §1

Test [4] addresses T4, ERG (Homo sapiens, UniProt P11308 1-479).
T4 sequence: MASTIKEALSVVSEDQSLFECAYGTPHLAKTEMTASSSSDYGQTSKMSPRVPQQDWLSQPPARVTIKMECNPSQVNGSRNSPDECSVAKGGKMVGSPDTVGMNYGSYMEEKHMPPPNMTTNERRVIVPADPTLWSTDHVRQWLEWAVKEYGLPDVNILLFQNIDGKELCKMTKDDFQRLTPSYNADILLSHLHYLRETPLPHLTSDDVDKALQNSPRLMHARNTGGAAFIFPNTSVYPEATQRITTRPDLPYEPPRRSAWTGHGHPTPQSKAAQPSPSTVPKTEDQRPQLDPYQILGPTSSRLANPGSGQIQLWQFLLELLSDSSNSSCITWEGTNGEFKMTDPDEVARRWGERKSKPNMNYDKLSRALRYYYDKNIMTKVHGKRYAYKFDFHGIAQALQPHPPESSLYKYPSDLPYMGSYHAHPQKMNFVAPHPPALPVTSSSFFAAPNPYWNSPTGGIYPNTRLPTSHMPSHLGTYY
An outline of the steps:
as §1

Test [5] concerns the target ELF1 (Homo sapiens, UniProt P32519 1-619). The essentials: as §1
Test [6] has as its target T5, EHF (Homo sapiens, UniProt Q9NZC4 1-300).
T5 sequence: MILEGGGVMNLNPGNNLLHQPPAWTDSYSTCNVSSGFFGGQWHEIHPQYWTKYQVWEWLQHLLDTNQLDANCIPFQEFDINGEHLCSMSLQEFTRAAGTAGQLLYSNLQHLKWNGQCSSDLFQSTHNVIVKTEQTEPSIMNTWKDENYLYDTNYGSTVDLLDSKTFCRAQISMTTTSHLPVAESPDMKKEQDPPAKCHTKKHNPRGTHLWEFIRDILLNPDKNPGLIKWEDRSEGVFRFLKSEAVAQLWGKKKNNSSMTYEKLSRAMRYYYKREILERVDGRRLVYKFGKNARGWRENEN
The essentials:
as §1

Test [7] addresses SPI1 (Homo sapiens, UniProt P17947 1-270). An outline of the steps:
as §1

Test [8] concerns the target SPIB (Homo sapiens, UniProt Q01892 1-262). An outline of the steps:
as §1

Test [9] has as its target T6, ELK3 (Homo sapiens, UniProt P41970 1-407).
T6 sequence: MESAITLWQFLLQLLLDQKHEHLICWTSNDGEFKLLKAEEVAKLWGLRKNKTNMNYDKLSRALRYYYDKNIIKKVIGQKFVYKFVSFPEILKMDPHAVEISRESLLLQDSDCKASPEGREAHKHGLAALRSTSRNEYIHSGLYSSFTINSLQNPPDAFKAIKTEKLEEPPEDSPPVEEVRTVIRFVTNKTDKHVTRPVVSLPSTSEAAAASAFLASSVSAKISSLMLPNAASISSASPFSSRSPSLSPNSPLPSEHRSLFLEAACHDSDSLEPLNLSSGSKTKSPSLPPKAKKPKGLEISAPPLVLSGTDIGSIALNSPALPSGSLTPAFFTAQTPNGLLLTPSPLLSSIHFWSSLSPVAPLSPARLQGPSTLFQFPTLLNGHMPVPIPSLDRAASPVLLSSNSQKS
The essentials: as §1

Sequence of ELF1 (P32519 whole entry): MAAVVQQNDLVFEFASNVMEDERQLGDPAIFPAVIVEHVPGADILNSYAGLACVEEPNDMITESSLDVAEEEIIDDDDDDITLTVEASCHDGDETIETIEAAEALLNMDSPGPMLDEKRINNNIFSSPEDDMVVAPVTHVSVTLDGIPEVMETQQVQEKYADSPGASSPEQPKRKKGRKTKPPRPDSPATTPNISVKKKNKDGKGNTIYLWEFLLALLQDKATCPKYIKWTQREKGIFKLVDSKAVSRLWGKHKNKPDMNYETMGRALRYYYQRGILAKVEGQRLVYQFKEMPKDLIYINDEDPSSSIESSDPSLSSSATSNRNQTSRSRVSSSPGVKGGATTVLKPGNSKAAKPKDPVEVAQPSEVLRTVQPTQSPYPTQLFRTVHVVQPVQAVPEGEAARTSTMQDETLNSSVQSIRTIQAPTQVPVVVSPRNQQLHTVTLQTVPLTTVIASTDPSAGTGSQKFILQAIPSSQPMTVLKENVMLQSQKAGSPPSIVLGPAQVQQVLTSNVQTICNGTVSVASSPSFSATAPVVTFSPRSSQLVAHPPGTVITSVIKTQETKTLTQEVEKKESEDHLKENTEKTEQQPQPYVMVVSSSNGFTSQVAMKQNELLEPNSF
Sequence of SPIB (Q01892 whole entry): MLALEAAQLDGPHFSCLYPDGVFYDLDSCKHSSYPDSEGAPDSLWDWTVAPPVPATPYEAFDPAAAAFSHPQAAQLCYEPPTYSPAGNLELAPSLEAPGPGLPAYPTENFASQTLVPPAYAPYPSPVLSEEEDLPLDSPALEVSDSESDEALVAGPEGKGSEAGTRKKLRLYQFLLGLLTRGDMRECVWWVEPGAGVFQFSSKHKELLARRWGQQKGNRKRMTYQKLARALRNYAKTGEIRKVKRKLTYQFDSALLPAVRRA

Consider TACGAT, for which the binding signal in test [1] is 1.14 fold enrichment (6-mer frequency, TF over GST control); in test [2], 1.09 fold enrichment (6-mer frequency, TF over GST control); in [3] it was 1.17 fold enrichment (6-mer frequency, TF over GST control); in [4], 1.11 fold enrichment (6-mer frequency, TF over GST control); in [5], 1.11 fold enrichment (6-mer frequency, TF over GST control); in [6], 1.03 fold enrichment (6-mer frequency, TF over GST control). Besides, the binding signal in test [7] was 1.09 fold enrichment (6-mer frequency, TF over GST control); in [8], 1.14 fold enrichment (6-mer frequency, TF over GST control); in [9], 1.09 fold enrichment (6-mer frequency, TF over GST control).
Turning to GTTATT, the binding signal in [1] is 1.16 fold enrichment (6-mer frequency, TF over GST control); in test [2], 1.23 fold enrichment (6-mer frequency, TF over GST control); in test [3], 1.17 fold enrichment (6-mer frequency, TF over GST control); in [4] it was 1.15 fold enrichment (6-mer frequency, TF over GST control); in [5], 1.05 fold enrichment (6-mer frequency, TF over GST control); in test [6], 1.08 fold enrichment (6-mer frequency, TF over GST control). Further, the binding signal in [7] is 1.28 fold enrichment (6-mer frequency, TF over GST control); in test [8], 1.09 fold enrichment (6-mer frequency, TF over GST control); in [9] it was 1.23 fold enrichment (6-mer frequency, TF over GST control).
For TACGTA, the binding signal in test [1] is 1.41 fold enrichment (6-mer frequency, TF over GST control); in test [2] it was 1.36 fold enrichment (6-mer frequency, TF over GST control); in test [3], 1.31 fold enrichment (6-mer frequency, TF over GST control); in test [4], 1.2 fold enrichment (6-mer frequency, TF over GST control); in test [5] it was 1.32 fold enrichment (6-mer frequency, TF over GST control); in test [6], 1.41 fold enrichment (6-mer frequency, TF over GST control). Further, the binding signal in [7] was 1.35 fold enrichment (6-mer frequency, TF over GST control); in test [8], 1.15 fold enrichment (6-mer frequency, TF over GST control); in test [9], 1.37 fold enrichment (6-mer frequency, TF over GST control).
Consider CTCTAT, for which the binding signal in [1] is 1.09 fold enrichment (6-mer frequency, TF over GST control); in [2] it was 1.22 fold enrichment (6-mer frequency, TF over GST control); in test [3] it was 1.2 fold enrichment (6-mer frequency, TF over GST control); in test [4], 1.17 fold enrichment (6-mer frequency, TF over GST control); in [5], 1.22 fold enrichment (6-mer frequency, TF over GST control); in [6], 1.09 fold enrichment (6-mer frequency, TF over GST control). The binding signal is 1.16 fold enrichment (6-mer frequency, TF over GST control) in [7]; 1.17 fold enrichment (6-mer frequency, TF over GST control) in [8]; 1.11 fold enrichment (6-mer frequency, TF over GST control) in [9].
CTAACT: the binding signal is 1.36 fold enrichment (6-mer frequency, TF over GST control) in test [1]; 1.35 fold enrichment (6-mer frequency, TF over GST control) in test [2]; 1.36 fold enrichment (6-mer frequency, TF over GST control) in test [3]; 1.37 fold enrichment (6-mer frequency, TF over GST control) in test [4]; 1.37 fold enrichment (6-mer frequency, TF over GST control) in test [5]; 1.25 fold enrichment (6-mer frequency, TF over GST control) in test [6]. Also, the binding signal in test [7] was 1.36 fold enrichment (6-mer frequency, TF over GST control); in test [8], 1.35 fold enrichment (6-mer frequency, TF over GST control); in [9] it was 1.29 fold enrichment (6-mer frequency, TF over GST control).
Turning to CATCTA, the binding signal in test [1] is 1.22 fold enrichment (6-mer frequency, TF over GST control); in test [2], 1.3 fold enrichment (6-mer frequency, TF over GST control); in [3] it was 1.25 fold enrichment (6-mer frequency, TF over GST control); in test [4] it was 1.11 fold enrichment (6-mer frequency, TF over GST control); in [5], 1.25 fold enrichment (6-mer frequency, TF over GST control); in test [6], 1.18 fold enrichment (6-mer frequency, TF over GST control). The binding signal in [7] was 1.16 fold enrichment (6-mer frequency, TF over GST control); in test [8] it was 1.17 fold enrichment (6-mer frequency, TF over GST control); in test [9], 1.13 fold enrichment (6-mer frequency, TF over GST control).
Regarding CTTTTT, the binding signal was 1.22 fold enrichment (6-mer frequency, TF over GST control) in test [1]; 1.16 fold enrichment (6-mer frequency, TF over GST control) in test [2]; 1.32 fold enrichment (6-mer frequency, TF over GST control) in test [3]; 1.25 fold enrichment (6-mer frequency, TF over GST control) in test [4]; 1.31 fold enrichment (6-mer frequency, TF over GST control) in [5]; 1.17 fold enrichment (6-mer frequency, TF over GST control) in [6]. The binding signal in [7] was 1.88 fold enrichment (6-mer frequency, TF over GST control); in test [8], 1.41 fold enrichment (6-mer frequency, TF over GST control); in test [9] it was 1.37 fold enrichment (6-mer frequency, TF over GST control).
